From PubChem BioAssay (NCI)
This is part of a sample that, as a whole, favours compounds with a hit. Of some 83,000 tested, about 20% had one in any assay.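 In brief: 96-well plates, 48 h treatment, single concentration, percent growth endpoint.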 A number with no mark means an inactive call. The source made the active and inactive calls. The calls were made as follows: active = growth percent below 10; inactive = the rest.

Tested on: HL-60(TB) leukemia
Assay: NCI-60 one-dose screen, 48 h (100 = growth as untreated, 0 = no growth, -100 = all killed)
Details: 10 µM unless noted

SMILES	growth
S=c1[nH]c2cc(Cl)ccc2o1	86.5%
CCC(C)(C)c1ccc(OCCCCCCN2CCNCC2)cc1	-17.4% (active)
O=c1ccc(N=Nc2ccccc2)ccc1Cl	42.8%
Nc1ccccc1-c1cc2c(c3c1[nH]c1ccccc13)CCCCC2	91.6%
Nc1nc(N)c2cc(NCc3ccc(Cl)c(Cl)c3)ccc2n1	-65.7% (active)
O=c1cc(SCc2ccccc2)nc[nH]1	82.3%
CN1CCN(CCCOc2ccc3nc(Nc4ccc(Cl)c(C(F)(F)F)c4)ccc3c2)CC1	63.7%
O=C(NC1CCS(=O)(=O)C1)c1ccc(C(=O)c2ccccc2)cc1 (configuration not stated)	191%
COc1cc2cc(NCc3ccc(F)cc3)nc(C)c2cc1OC	31.7%
CCN1/C(=C/C(C)=C/c2sc3ccc4ccccc4c3[n+]2CC)Sc2ccc3ccccc3c21	-52.1% (active)
COc1ccc(S(=O)(=O)Nc2cc(/C=C\c3cc(OC)c(OC)c(OC)c3)ccc2OC)cc1	-31.6% (active)
O=S(=O)(NCCNc1cc(-c2c(-c3cccc(O)c3)nc3sccn23)ccn1)c1ccc(Br)cc1	77.6%
S=C1CC(=S)NC(=S)N1	131%
CCCCc1nc(Cl)c(C2CC(c3ccc(Cl)cc3)=NN2c2cc(Cl)cc(Cl)c2)[nH]1 (configuration not stated)	35.4%
CC(C)OCC(CCl)OC(=O)Nc1ccccc1 (configuration not stated)	97.3%
Cc1ccc(C=C2C(=O)NC(=O)NC2=O)cc1	101%
CCOC(=N)c1ccc(C(=N)OCC)cc1	101%
